We go through 40 molecules from PubChem BioAssay (Tox21).

Each structure is given as a SMILES string. Results filed as inconclusive are left out. A call without a number means that no potency is given here. The source made the active and inactive calls. Calls come from the whole dose curve.
Potency is the fitted concentration of half-maximal effect.

A short description of the experiment: p53 small molecule agonists, cell-based qHTS assay with rat liver microsomes (AID 1963578). To be noted: HCT-116 p53RE-bla, beta-lactamase ratio, 16 h; series mostly up to 66 µM. The text has this:
U.S. Tox21 Program National Center for Advancing Translational Sciences [NCATS] Division of Preclinical Innovation [DPI] U.S. Environmental Protection Agency [EPA] National Institutes of Environmental Health Sciences [NIEHS] National Toxicology Program [NTP] U.S. Food and Drug Administration [FDA] Tox21 Assay Overview: p53, a tumor suppressor protein, is activated following cellular insult, including DNA damage and other cellular stresses. The activation of p53 regulates cell fate by inducing DNA repair, cell cycle arrest, apoptosis, or cellular senescence. The activation of p53, therefore, is a good indicator of DNA damage and other cellular stresses. […] The activation of the reporter gene under culture conditions can be detected by fluorescence intensity. This cell line was used to screen the Tox21 10K compound library in the condition of presence of rat liver microsomes and to identify agonists that activate the p53 signaling pathway after in vitro metabolic activation (Ooka et al., Archive of Toxicology 96:1975-1987, 2022).
Tox21 Assay Protocol Summary: The p53RE-bla cells were dispensed at 4,000cells/3ul/well in 1536-well black-clear bottom plates. After the assay plates were incubated at 37 C, 5% CO2 incubator for 5 hours, 23 nL of compounds dissolved in DMSO, positive controls or DMSO only was transferred to the assay plate. Following compound addition, 3 uL of rat liver microsomes (Molecular Toxicology, Boone, NC) at final concentration of 0.5 mg/mL and 1uL of Beta-Nicotinamide adenine dinucleotide 2-phosphate (NADPH) at final concentration of 0.5 mg/mL were transferred to the assay plate. The plates were incubated at 37 C for 16 hours. 1 uL of LiveBLAzer detection mixture was added to each well and the plates were incubated at room temperature in the dark for 2 h.
Turning to `CCCCCCCCCCCC#N`, the Potency entry was “inactive”.

For `OCCSSCCO`, the Potency result was “inactive”.

Regarding `OC(c1ccc(Cl)cc1)(c1cncnc1)c1ccccc1Cl` (stereo not given), the Potency entry was “inactive”.

Turning to `Oc1ccc(-c2ccccc2)cc1`, the Potency entry is “inactive”.

`O=C(CCl)c1ccccc1`: the Potency result is “inactive”.

For the molecule `OCC(Cl)CCl` (stereo not given), the Potency result is “inactive”.

For the molecule `O=NN1CCOCC1`, the Potency entry is “inactive”.

With `Cc1ccc(-c2nc3ccc(C)cn3c2CC(=O)N(C)C)cc1`, the Potency entry was “inactive”.

Regarding `CCCCCCOC(=O)c1ccccc1C(=O)OCCCCCC`, the Potency result was “inactive”.

Turning to `CCCCOCC1CO1` (stereo not given), the Potency entry was “inactive”.

For `CC(=[OH+])/C=C(/C)[O-].CC(=[OH+])/C=C(\C)[O-].CC(=[OH+])/C=C(\C)[O-].[Al]`, the Potency result is “inactive”.

For `CCCOC(=O)c1ccccc1C(=O)OCCC`, the Potency result was “inactive”.

With `CCC(C)Cl` (stereo not given), the Potency result was “inactive”.

For `Nc1ccc(Br)cc1`, the Potency entry is “inactive”.

In the case of `Brc1ccc(Oc2cc(Br)c(Br)cc2Br)c(Br)c1`, the Potency result is “inactive”.

As to `O=C(O)CC[N+](=O)[O-]`, the Potency result was “inactive”.

Regarding `CC(C)c1ccc(O)cc1`, the Potency entry was “inactive”.

On to `Nc1ccc(Oc2ccc(N)cc2)cc1`, for which the Potency result is “inactive”.

`CN(C)c1ccccc1`: the Potency result was “inactive”.

`CCCCCCCCCCOC(=O)c1ccccc1C(=O)OCCCCCCCCCC`: the Potency result is “inactive”.

In the case of `CNC(=O)Oc1cccc2ccccc12`, the Potency is 32.4 µM (active).

For `S=C=S`, the Potency result is “inactive”.

`C=C(C)[C@@H]1CC=C(C=O)CC1`: the Potency entry is “inactive”.

For the molecule `COc1ccc(C(CN(C)C)C2(O)CCCCC2)cc1` (stereo not given), the Potency result was “inactive”.

`N#Cc1cc([N+](=O)[O-])ccc1N`: the Potency result is “inactive”.

With `Cc1ccccc1N`, the Potency result was “inactive”.

Take `Cc1ccc2ccccc2c1`: the Potency entry was “inactive”.

Regarding `C=Cc1cccc(CCl)c1`, the Potency entry is “inactive”.

As to `Cn1c(N)nc2c3cccnc3ccc21`, the Potency result is “inactive”.

For `O=C(NCNC(=O)NC1C(=O)NC(=O)N1CO)NC1C(=O)NC(=O)N1CO` (stereo not given), the Potency entry was “inactive”.

For the molecule `CC(Cl)C(=O)O` (stereo not given), the Potency result was “inactive”.

As to `COc1c(C(C)(C)C)cc([N+](=O)[O-])c(C)c1[N+](=O)[O-]`, the Potency entry was “inactive”.

As to `CC1=C2[C@H]3OC(=O)[C@@H](C)[C@@H]3CC[C@@]2(C)C=CC1=O`, the Potency entry is “inactive”.

In the case of `CCCCC(CC)C(=O)Cl` (stereo not given), the Potency result is “inactive”.

Take `NCC(O)c1ccc(O)cc1` (stereo not given): the Potency entry is “inactive”.

Consider `Cn1cc[n+](C)c1` (tested in a mixture with another compound), for which the Potency result is “inactive”.

On to `COc1cc(OC)nc(Oc2cccc(Oc3nc(OC)cc(OC)n3)c2C(=O)O)n1`, for which the Potency result is “inactive”.

As to `Cc1ccc2cc(C)ccc2c1`, the Potency result is “inactive”.

For `COc1cccc(C=O)c1`, the Potency entry was “inactive”.

With `Cl/C=C/Cl`, the Potency result is “inactive”.
